These results are taken from PubChem BioAssay (Tox21).

Assay [1] is described as follows: qHTS assay to identify small molecule antagonists of the sonic hedgehog signaling (Shh) pathway (AID 1259369; calls by dose curve; also: nearly all actives have a fitted effect of over 45% in size; also: potency is read from the fitted curve at half-maximal effect). Put shortly: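 Luminescence readout: firefly Luc under Gli1 response element in 3T3Gli1-Luc cells (NIH/3T3 clone). Antagonist mode, stimulation by conditioned medium; compound exposure 24hr at 37 C, 5% CO2.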
(In qHTS, concentration-response curves come from the screen itself.)

The target in assay [2] is Estrogen receptor beta (Homo sapiens) (UniProt Q92731). Nature of the assay: qHTS assay to identify small molecule agonists of the estrogen receptor beta (ER-beta) signaling pathway (AID 1259377; active = well fitted activation curve with a large enough effect in the signal ratio in the repeat runs, not every such curve was filed as active; the % refers to the signal ratio). In outline:
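In HEK293T cells bearing a UAS-beta-lactamase reporter under ER-beta control, DMSO-delivered compounds were incubated for 16 hr at 37C. Activity was detected as fluorescence 2 hours after LiveBLAzer B/G FRET substrate addition.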

Assay [3] in a line: qHTS assay to identify small molecule agonists of the estrogen receptor beta (ER-beta) signaling pathway - cell viability counter screen (AID 1259380). Also: nearly all actives have a fitted effect of over 30% in size. Also: potency is read from the fitted curve at half-maximal effect. In outline:
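Luminescence read-out (CellTiter-Glo, 30 min, room temp) taken in the same wells as the beta-lactamase reporter assay; ER-beta-UAS-bla HEK293T cells exposed to DMSO-dissolved compounds for 16 hr at 37C in 2% charcoal-stripped FBS medium.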

Assay [4] can be described thus: qHTS assay to identify small molecule antagonists of the estrogen receptor beta (ER-beta) signaling pathway - cell viability counter screen (AID 1259382). Also: nearly all actives have a fitted effect of over 55% in size. Also: potency is read from the fitted curve at half-maximal effect. In outline:
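Luminescent ATP read-out (CellTiter-Glo, 30 min, RT) taken in the same wells as the bla reporter assay. HEK293T ER-beta-UAS-bla cells in 2% charcoal-stripped FBS were exposed to compounds with 1nM E2 for 16 hr at 37C.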

For assay [5], the target named is Thyrotropin receptor (Homo sapiens) (UniProt P16473). Nature of the assay: qHTS assay to identify small molecule antagonists of the thyroid stimulating hormone receptor (TSHR) signaling pathway (AID 1259385; calls by dose curve; also: nearly all actives have a fitted effect of over 20% in size; also: potency is read from the fitted curve at half-maximal effect). In outline: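 TSHR-HEK293 cells were plated and held 18 h at 37C/5% CO2, then given compound plus Ro20-1724 and stimulated with TSH at 1.5 ng/mL final. After 30 min at room temperature, cAMP was detected with cAMP-d2/anti-cAMP-cryptate (1 h) by fluorescence.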
Thyrotropin receptor (Homo sapiens), sequence (P16473 whole entry, looked up): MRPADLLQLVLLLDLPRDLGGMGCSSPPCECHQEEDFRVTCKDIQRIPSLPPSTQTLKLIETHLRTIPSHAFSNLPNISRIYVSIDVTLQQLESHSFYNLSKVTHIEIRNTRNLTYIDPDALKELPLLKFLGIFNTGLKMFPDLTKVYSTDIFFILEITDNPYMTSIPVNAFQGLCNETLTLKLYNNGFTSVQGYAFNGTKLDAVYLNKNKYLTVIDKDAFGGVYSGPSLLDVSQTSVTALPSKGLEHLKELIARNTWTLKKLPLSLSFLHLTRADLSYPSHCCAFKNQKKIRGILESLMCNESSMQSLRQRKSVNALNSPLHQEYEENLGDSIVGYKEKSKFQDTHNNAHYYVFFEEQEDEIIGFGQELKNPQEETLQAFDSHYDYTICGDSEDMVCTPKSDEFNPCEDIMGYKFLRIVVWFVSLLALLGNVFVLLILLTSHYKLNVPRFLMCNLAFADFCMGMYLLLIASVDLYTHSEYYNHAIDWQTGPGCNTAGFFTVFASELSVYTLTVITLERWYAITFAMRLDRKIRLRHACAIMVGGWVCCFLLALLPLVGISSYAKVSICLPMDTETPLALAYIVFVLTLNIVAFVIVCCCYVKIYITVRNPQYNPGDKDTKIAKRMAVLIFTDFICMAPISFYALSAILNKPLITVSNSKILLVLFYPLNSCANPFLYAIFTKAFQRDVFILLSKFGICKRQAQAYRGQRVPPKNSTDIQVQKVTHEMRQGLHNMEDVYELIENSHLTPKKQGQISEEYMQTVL

The nature of assay [6]: qHTS assay to identify small molecule agonists of the estrogen receptor alpha (ER-alpha) signaling pathway in the presence of an antagonist - cell viability counter screen (AID 1259386). Also: nearly all actives have a fitted effect of over 30% in size. Also: potency is read from the fitted curve at half-maximal effect. In outline: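 Read-out: CellTiter-Fluor fluorescence after 1hr reagent incubation, measured in the same wells as the luciferase readout. VM7Luc4E2 cells were exposed to 15 compound concentrations with 10.0nM ICI-182,780 for 22hr at 37C.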

The target in assay [7] is Progesterone receptor (Homo sapiens) (UniProt P06401). Briefly: qHTS assay to identify small molecule agonists of the progesterone receptor (PR) signaling pathway (AID 1346784; calls by dose curve; also: nearly all actives have a fitted effect of over 30% in size). In outline:
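Using charcoal-stripped serum (2%) to limit endogenous steroids, PR-UAS-bla HEK 293T cells received compounds for 16 hr at 37C after 6 hr plating; beta-lactamase FRET fluorescence was recorded following 2 hr substrate loading at room temperature.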

The target is the same in assay [8]. Briefly: qHTS assay to identify small molecule antagonists of the progesterone receptor (PR) signaling pathway (AID 1346795; active = well fitted inhibition curve with a large enough effect in the signal ratio in the repeat runs, not every such curve was filed as active; the % refers to the signal ratio; also: potency is read from the fitted curve at half-maximal effect). Put shortly:
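Inhibition of R5020-induced (1 nM final) beta-lactamase reporter signal in PR-UAS-bla HEK293T cells was scored by FRET fluorescence after overnight (16 hr) compound treatment.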

Assay [9] is described as follows: qHTS assay to identify small molecule antagonists of the progesterone receptor (PR) signaling pathway - cell viability counter screen (AID 1346798). Also: nearly all actives have a fitted effect of over 50% in size. Also: potency is read from the fitted curve at half-maximal effect. Put shortly:
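ATP content as viability readout: CellTiter-Glo luminescence, 30 min room temperature, in PR-UAS-bla HEK293T cells after 16 hr compound/R5020 treatment at 37C and 5% CO2.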

Assay [10] is described as follows: qHTS assay to identify small molecule agonists of the progesterone receptor (PR) signaling pathway - cell viability counter screen (AID 1346799; calls by dose curve; also: nearly all actives have a fitted effect of over 45% in size). Put shortly:
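Cytotoxicity in PR-bla HEK293T cells: 16 h compound, 37C; CellTiter-Glo added post-FRET read; luminescence after 30 min RT.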

Assay [11] is described as follows: qHTS assay to identify small molecule antagonists of the TGF-beta/Smad signaling pathway - cell viability counter screen (AID 1346824). Also: nearly all actives have a fitted effect of over 50% in size. Put shortly:
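SBE-bla HEK 293T cells were plated overnight at 37 C, then given compounds in DMSO plus TGF-beta1 (added as 0.25 ng/mL solution) for 5 hr. After the bla read, CellTiter-Glo was added to the same wells and luminescence read after 30 min at room temperature.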

A short description of assay [12]: qHTS assay to identify small molecule agonists of the TGF-beta/Smad signaling pathway (AID 1346859; active = well fitted activation curve with a large enough effect in the signal ratio in the repeat runs, not every such curve was filed as active; the % refers to the signal ratio; also: series mostly up to about 77 µM). Put shortly:
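Stable Smad binding element-beta-lactamase HEK 293T cells; 5 hr compound exposure at 37 C under 5% CO2; 2 hr room-temperature substrate step; fluorescence excited at 405 nm, collected at 460 nm and 530 nm.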

The target of assay [13] is Thyrotropin-releasing hormone receptor (Homo sapiens) (UniProt P34981). Briefly: qHTS assay to identify small molecule antagonists of the thyrotropin-releasing hormone receptor (TRHR) signaling pathway (AID 1346877; active = well fitted inhibition curve with a large enough effect in the repeat runs, not every such curve was filed as active; also: series mostly up to about 51 µM). In outline:
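HEK293/TRHR cells, 18 h, 37 °C; Ca2+ dye 2 h; cpd 5 min RT; TRH 1 nM final; fluorescence read 3 min, 1 s intervals; 15 concs, triplicate.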

The target is the same in assay [14]. Nature of the assay: qHTS assay to identify small molecule agonists of the thyrotropin-releasing hormone receptor (TRHR) signaling pathway (AID 1346891; calls by dose curve;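 also: HEK293 cells expressing TRHR with calcium dye readout; series mostly up to about 58 µM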). In outline: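 In 1536-format, 1500 TRHR-Hek293 cells per well grew 18 h, took up calcium dye for 2 h at 37 °C, received compound, and were read kinetically; 15-point titrations, triplicates.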
For assay [15], the target named is Estrogen receptor (Homo sapiens) (UniProt P03372). Briefly: qHTS assay to identify small molecule agonists of the estrogen receptor alpha (ER-alpha) signaling pathway in the presence of an antagonist (AID 1259383; calls by dose curve; also: top concentration of the series differs between compounds; nearly all actives have a fitted effect of over 15% in size). Put shortly:
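Luciferase luminescence (ONE-Glo, 30min at room temperature) measured in VM7Luc4E2 cells after 22hr compound exposure at 15 concentrations, with 10.0nM ICI-182,780 final present; cells express endogenous ER-alpha and carry four EREs upstream of luciferase.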

The nature of assay [16]: qHTS assay to identify small molecule agonists or antagonists of the thyroid stimulating hormone receptor (TSHR) signaling pathway - wild type cell line counter screen (AID 1259384; calls by dose curve). Put shortly: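 Wild-type HEK293 cells were plated 18 h at 37 C/5% CO2, pin-dosed with compound plus Ro20-1724 medium, held 30 min at room temperature, then given cAMP-d2 and anti-cAMP-cryptate; fluorescence was read after 1 h. Fifteen concentrations, triplicate.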

Assay [17] in a line: qHTS assay to identify small molecule agonists of the TGF-beta/Smad signaling pathway - cell viability counter screen (AID 1346829). Also: nearly all actives have a fitted effect of over 45% in size. Also: potency is read from the fitted curve at half-maximal effect. Put shortly: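 Same-well cytotoxicity: CellTiter-Glo added after the 2 hr room-temperature beta-lactamase substrate step, luminescence measured 30 min later; cells had 5 hr of compound at 37 C.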
Assay [18] is described as follows: qHTS assay to identify small molecule agonists of the androgen receptor (AR) signaling pathway in the presence of an antagonist - cell viability counter screen (AID 1259379). Also: nearly all actives have a fitted effect of over 25% in size. Also: potency is read from the fitted curve at half-maximal effect. Put shortly:
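Viability counter screen: CellTiter-Fluor fluorescence, measured in the same wells as the luciferase read-out. MDA-kb2 cells, 3,000/well, with nilutamide at 3.0uM final and compounds at 15 concentrations, 16 hr at 37C, 0% CO2.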

Assay [19] concerns the target Androgen receptor (Homo sapiens) (UniProt P10275). Briefly: qHTS assay to identify small molecule agonists of the androgen receptor (AR) signaling pathway in the presence of an antagonist (AID 1259381; calls by dose curve; also: nearly all actives have a fitted effect of over 15% in size). In outline: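 Luciferase read-out (ONE-Glo, 30min room temperature) in MDA-kb2 MMTV-reporter cells; agonist mode run in presence of AR antagonist nilutamide, 3.0uM final. Compounds tested as 15-point series, 16hr exposure at 37C, 0% CO2.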

The target in assay [20] is Estrogen receptor beta (Homo sapiens) (UniProt Q92731). Briefly: qHTS assay to identify small molecule antagonists of the estrogen receptor beta (ER-beta) signaling pathway (AID 1259378; active = well fitted inhibition curve with a large enough effect in the signal ratio in the repeat runs, not every such curve was filed as active; the % refers to the signal ratio). In outline:
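ER-beta-UAS-bla HEK293T (GripTite) cells in 2% charcoal-stripped FBS medium were preincubated 6 hr at 37C, dosed with compound, then stimulated with 1 nM E2 (final) for 16 hr; beta-lactamase reporter read by B/G FRET fluorescence after 2 hr substrate loading.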

Inconclusive results are not listed. The source made the active and inactive calls. Unless noted, calls follow the shape of the dose curve; as a rule, active = well fitted curve in the direction sought with a large enough effect in the repeat runs; inconclusive = weak or mixed curves; inactive = no such curve, though single readings can be large; an effect the other way counts as inactive or inconclusive.

Androgen receptor (Homo sapiens), sequence (P10275 whole entry, looked up): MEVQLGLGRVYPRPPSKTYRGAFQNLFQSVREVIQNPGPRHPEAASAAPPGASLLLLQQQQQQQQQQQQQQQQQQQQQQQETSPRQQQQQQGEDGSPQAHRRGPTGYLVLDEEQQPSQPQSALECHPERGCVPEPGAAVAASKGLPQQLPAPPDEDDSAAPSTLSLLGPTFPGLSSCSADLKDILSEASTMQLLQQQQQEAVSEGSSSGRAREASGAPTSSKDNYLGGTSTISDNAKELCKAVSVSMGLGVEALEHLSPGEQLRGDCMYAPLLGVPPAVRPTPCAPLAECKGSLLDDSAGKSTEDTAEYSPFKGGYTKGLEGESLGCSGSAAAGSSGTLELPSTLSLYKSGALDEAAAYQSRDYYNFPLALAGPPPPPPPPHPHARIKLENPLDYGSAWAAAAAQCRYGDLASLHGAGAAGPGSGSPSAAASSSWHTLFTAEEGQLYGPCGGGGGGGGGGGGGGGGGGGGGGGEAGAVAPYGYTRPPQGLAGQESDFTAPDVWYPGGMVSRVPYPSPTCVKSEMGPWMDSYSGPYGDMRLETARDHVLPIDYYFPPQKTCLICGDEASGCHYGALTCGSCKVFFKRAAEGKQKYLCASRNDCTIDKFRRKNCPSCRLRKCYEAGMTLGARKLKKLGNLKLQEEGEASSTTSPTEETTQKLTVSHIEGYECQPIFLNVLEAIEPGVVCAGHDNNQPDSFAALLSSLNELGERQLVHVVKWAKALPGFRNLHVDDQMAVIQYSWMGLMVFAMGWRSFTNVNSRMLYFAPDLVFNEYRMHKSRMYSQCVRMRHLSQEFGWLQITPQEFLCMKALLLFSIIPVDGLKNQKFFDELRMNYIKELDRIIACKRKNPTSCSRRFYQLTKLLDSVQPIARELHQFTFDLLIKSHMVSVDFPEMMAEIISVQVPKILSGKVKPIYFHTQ
Estrogen receptor (Homo sapiens), sequence (P03372 whole entry, looked up): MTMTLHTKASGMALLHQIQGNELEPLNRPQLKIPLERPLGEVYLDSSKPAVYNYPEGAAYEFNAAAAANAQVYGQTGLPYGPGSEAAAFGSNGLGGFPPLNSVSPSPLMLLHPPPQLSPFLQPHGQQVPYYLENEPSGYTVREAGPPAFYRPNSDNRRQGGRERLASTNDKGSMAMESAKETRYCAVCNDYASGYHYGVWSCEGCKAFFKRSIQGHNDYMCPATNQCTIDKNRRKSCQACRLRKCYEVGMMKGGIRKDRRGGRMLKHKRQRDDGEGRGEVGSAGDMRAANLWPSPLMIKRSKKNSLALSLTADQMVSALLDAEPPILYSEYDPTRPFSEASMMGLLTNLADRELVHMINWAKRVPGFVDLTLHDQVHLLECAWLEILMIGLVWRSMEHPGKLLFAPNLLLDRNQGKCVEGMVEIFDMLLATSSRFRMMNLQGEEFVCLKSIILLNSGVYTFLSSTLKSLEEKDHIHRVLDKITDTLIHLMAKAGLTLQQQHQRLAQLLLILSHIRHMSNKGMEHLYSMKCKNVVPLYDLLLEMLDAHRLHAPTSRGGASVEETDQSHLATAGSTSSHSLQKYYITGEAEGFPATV
Estrogen receptor beta (Homo sapiens), sequence (Q92731 whole entry, looked up): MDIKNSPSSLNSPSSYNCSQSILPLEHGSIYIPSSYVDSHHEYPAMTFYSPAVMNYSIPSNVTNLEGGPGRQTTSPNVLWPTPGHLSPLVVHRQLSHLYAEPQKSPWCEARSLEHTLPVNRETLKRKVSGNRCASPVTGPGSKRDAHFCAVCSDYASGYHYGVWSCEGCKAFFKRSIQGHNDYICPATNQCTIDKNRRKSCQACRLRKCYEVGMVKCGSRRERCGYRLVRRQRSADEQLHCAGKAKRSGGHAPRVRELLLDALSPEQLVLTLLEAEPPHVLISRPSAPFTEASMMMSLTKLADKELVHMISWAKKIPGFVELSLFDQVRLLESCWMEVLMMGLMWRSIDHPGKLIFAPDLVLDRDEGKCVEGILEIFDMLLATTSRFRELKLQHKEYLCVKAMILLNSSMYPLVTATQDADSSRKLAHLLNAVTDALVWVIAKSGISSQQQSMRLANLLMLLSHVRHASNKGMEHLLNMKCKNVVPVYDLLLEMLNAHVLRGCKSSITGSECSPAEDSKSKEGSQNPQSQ
Progesterone receptor (Homo sapiens), sequence (P06401 whole entry, looked up): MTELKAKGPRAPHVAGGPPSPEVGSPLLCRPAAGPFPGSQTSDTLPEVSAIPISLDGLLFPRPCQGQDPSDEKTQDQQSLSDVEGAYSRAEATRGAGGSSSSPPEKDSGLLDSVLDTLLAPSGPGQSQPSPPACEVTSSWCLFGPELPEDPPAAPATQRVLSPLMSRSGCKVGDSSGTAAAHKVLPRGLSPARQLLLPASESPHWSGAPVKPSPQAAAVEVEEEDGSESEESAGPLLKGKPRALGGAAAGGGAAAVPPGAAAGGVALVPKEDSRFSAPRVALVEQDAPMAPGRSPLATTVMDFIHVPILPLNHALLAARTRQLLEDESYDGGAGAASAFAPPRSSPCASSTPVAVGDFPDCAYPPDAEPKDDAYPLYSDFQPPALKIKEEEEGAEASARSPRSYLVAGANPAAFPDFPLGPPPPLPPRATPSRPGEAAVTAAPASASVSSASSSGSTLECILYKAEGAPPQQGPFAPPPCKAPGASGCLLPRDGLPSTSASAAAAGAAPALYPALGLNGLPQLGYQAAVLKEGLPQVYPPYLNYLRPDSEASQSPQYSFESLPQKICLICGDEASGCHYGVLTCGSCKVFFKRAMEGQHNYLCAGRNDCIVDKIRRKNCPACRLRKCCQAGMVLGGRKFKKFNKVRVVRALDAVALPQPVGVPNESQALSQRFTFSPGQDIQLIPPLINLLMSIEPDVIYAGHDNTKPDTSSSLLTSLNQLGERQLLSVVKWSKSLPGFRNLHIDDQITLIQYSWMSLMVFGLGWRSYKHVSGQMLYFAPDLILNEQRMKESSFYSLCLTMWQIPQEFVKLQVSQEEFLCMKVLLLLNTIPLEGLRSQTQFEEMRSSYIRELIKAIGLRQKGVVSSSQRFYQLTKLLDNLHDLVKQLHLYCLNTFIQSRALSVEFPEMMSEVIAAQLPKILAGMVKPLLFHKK
Thyrotropin-releasing hormone receptor (Homo sapiens), sequence (P34981 whole entry, looked up): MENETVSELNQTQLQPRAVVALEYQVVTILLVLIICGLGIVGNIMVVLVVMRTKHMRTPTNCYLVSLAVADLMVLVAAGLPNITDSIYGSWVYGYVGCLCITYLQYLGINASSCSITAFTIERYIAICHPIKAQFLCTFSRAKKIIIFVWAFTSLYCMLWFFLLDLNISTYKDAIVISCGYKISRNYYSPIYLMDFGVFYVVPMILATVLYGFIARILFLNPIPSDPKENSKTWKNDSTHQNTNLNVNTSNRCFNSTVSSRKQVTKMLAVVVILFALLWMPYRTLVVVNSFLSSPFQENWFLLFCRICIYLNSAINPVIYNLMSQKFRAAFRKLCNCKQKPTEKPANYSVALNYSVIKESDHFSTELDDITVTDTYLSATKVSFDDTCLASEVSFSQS

Consider `Clc1cc(Cl)nc(Cl)n1`, for which the Potency entry in assay [1], in assay [2], in assay [3], in assay [4], in [5] and in assay [6] was “inactive” each time. The Potency result in assay [7], in assay [8], in [9], in [10], in [11] and in assay [12] was “inactive” throughout. Also, in [14], the Potency entry is “inactive”. In [13], the result was inactive.
Regarding `Cc1cc2c(OCC(CNC(C)(C)C)OC(=O)c3ccccc3)cccc2[nH]1` (stereo not given), the Potency in assay [1] is 8.41 µM (active). Besides, the Potency entry in [2], in assay [3], in assay [4], in assay [15], in [6] and in assay [7] was “inactive” each time. The Potency result in assay [8], in assay [9], in [11], in [17] and in [12] was “inactive” each time. Moreover, the outcome in assay [16] was inactive.
For the molecule `C=C(C)[C@@H]1CCC2=CCC[C@@H](C)[C@]2(C)C1`, the Potency in assay [1] is 24.3 µM (active). Also, the Potency entry in [18], in assay [3], in assay [19], in [4], in [15] and in assay [5] was “inactive” each time. Further, the Potency entry in [6], in assay [8], in assay [11], in assay [17], in [12] and in assay [14] was “inactive” in each case. The molecule was classed as inactive in assay [16].
Turning to `O=[N+]([O-])c1cc(C2CCCCC2)c(O)c([N+](=O)[O-])c1`, the Potency in assay [1] is 1.08 µM (active); in [18] it was 24.3 µM (active); in assay [6], 15.3 µM (active); in [8], 24.3 µM (active). The Potency entry in assay [3], in [19], in assay [4], in [15], in [5] and in [11] was “inactive” each time. For the same molecule, the Potency result in [17] is “inactive”.
With `COc1cc(Nc2c(C#N)cnc3cc(OCCCN4CCN(C)CC4)c(OC)cc23)c(Cl)cc1Cl`, the Potency was 13.3 µM (active) in assay [1]; 29.8 µM (active) in [18]; 33.5 µM (active) in assay [3]; 13.3 µM (active) in [5]; 11.9 µM (active) in [8]. The Potency result in assay [4], in assay [7], in assay [9], in [11], in assay [17] and in assay [12] was “inactive” throughout.
Take `CN1C(=O)N(c2ccccc2Br)Cc2cnc(Nc3ccc4c(c3)OCC(CO)O4)nc21` (stereo not given): the Potency in [1] was 6.86 µM (active); in [18], 61.1 µM (active); in assay [3], 34.4 µM (active); in assay [4], 38.6 µM (active); in assay [9] it was 38.6 µM (active); in [17], 34.7 µM (active). Also, the Potency result in [15], in assay [5], in assay [12] and in [14] was “inactive” in each case. Besides, the result in [16] and in assay [13] was inactive.
With `CN1CC(=O)N2[C@H](c3ccc4c(c3)OCO4)c3[nH]c4ccccc4c3C[C@@H]2C1=O`, the Potency entry in [1], in assay [18], in [3], in [4], in [15] and in assay [5] was “inactive” throughout. Also, the Potency result in assay [7], in assay [8], in assay [9], in assay [10], in assay [11] and in [17] was “inactive” throughout. Also, the Potency entry in assay [12] and in [14] was “inactive” throughout. In addition, the call in [16] and in assay [13] was inactive.
Consider `O=C(OC(=O)c1ccccc1)c1ccccc1`, for which the Potency entry in assay [1], in assay [20], in assay [18], in [3], in assay [19] and in assay [4] was “inactive” throughout. Moreover, the Potency entry in assay [15], in [5], in [6], in assay [7], in [8] and in assay [9] was “inactive” each time. The Potency result in assay [10], in assay [11], in assay [17], in assay [12] and in assay [14] was “inactive” in each case. The result in assay [16] and in assay [13] was inactive.
